Screening results as filed in PubChem BioAssay.
FBW7 activator: human FBW7 E3 ligase activation, primary screen; AlphaScreen FBW7–phospho-cyclin E peptide binding, activator screen; normalized activity (activation), % at 26.1 µM; actives 0.13% (n = 650,000); AID 1259310; in the data active = normalized activity above about 1.9%;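 note: purified mutant Fbw7 with reduced substrate affinity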
GPR151 ag: activates the human receptor GPR151 | AID 1508602 | Q8TDV0 | actives 1% (n = 650,000) | activation, % at 11.2 µM | PathHunter beta-arrestin GPR151 cells, luminescence; in the data active = activation above about 4.9%;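 note: 0% = median of compound wells and 100% = cells with positive control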
Target sequence (Q8TDV0 whole entry, looked up): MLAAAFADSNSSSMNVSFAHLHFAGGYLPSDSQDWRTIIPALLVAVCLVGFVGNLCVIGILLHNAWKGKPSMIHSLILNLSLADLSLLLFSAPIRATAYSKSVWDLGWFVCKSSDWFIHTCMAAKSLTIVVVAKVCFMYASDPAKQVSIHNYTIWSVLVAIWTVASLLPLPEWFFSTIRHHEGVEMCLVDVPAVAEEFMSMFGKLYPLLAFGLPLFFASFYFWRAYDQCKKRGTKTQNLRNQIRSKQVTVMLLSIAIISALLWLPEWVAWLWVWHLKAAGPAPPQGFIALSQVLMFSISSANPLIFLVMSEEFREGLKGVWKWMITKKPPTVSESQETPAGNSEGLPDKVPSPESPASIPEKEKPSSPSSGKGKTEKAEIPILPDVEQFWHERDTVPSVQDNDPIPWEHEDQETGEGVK
TEAD-YAP inh: TEAD-YAP interaction inhibition; inhibition, % at 9.12 µM; actives 1.4% (n = 640,000); HEK-TIYL cells, TEAD-Gal4/YAP UAS-luciferase luminescence; in the data active = inhibition above about 32%;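 note: 0% = median of test compound wells and 100% = reference inhibitor wells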
MITF inh: blocks human microphthalmia-associated transcription factor; O75030; AlphaScreen MITF homodimerization, bead proximity signal; inhibition, % at 2.6 µM; actives 0.91% (n = 650,000); in the data active = inhibition above about 50%;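 note: 0% = vehicle wells with protein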
* hit, by the source's call. An excerpt weighted towards active compounds, which were near 3.5% of everything screened.

What do the screens show for `N#Cc1cc2c(nc1SC1CC(=O)N(c3ccccc3)C1=O)CCCCC2` (stereo unspecified)?
FBW7 activator: -0.1; GPR151 ag: -1.4; TEAD-YAP inh: -19.4; MITF inh: 0.0

What do the screens show for `Cc1ccc(C(=O)N/N=C\c2cccc(OC(=O)c3ccco3)c2)cn1`?
FBW7 activator: 2.2*; GPR151 ag: 1.7; TEAD-YAP inh: 1.2; MITF inh: -9.3

How did Cc1cccc(N=c2oc3ccccc3cc2-c2nc3ccccc3[nH]2)c1 do in these assays?
FBW7 activator: -0.1; GPR151 ag: -10.7; TEAD-YAP inh: 46.5*; MITF inh: -8.2

How did CSc1ccc2nc(N3CCN(C(=O)CN(C)S(C)(=O)=O)CC3)sc2c1 do in these assays?
FBW7 activator: 0.0; GPR151 ag: 0.4; TEAD-YAP inh: -23.6; MITF inh: -1.5

Results for CC(=O)Nc1sc(Cc2ccc3c(c2)OCO3)c(C)c1C(N)=O ?
FBW7 activator: 0.0; GPR151 ag: -0.9; TEAD-YAP inh: -1.9; MITF inh: 1.8

Results for O=C(CC(NCc1ccco1)C(=O)O)Nc1ccc(Oc2ccccc2)cc1 (stereo unspecified) ?
FBW7 activator: -0.1; GPR151 ag: 1.1; TEAD-YAP inh: -1.6; MITF inh: 5.6

Results for Cn1cc(-c2ccc(Nc3ncc4ccc(-c5cnn(CCN6CCOCC6)c5)cc4n3)cc2)cn1 ?
FBW7 activator: -0.2; GPR151 ag: 0.3; TEAD-YAP inh: 50.8*; MITF inh: 3.0

What do the screens show for `CCN(CC)c1nc(Nc2ccc(-n3ccnc3)cc2)nc(Nc2cc(OC)c(OC)c(OC)c2)n1`?
FBW7 activator: -0.1; GPR151 ag: -0.9; TEAD-YAP inh: 74.7*; MITF inh: 11.8

Results for OCCCNc1ccc2ncc(-c3ccc(F)cc3)n2n1 ?
FBW7 activator: -0.1; GPR151 ag: -0.6; TEAD-YAP inh: 53.6*; MITF inh: 1.7

What do the screens show for `CCOc1ccccc1N(CC(=O)Nc1c(C)cccc1C(C)C)S(C)(=O)=O`?
FBW7 activator: 0.0; GPR151 ag: 2.1; TEAD-YAP inh: -2.3; MITF inh: 12.2

How did Cc1cc(C)cc(OCC(=O)Nc2ccc(NC(=O)c3cccs3)cc2)c1 do in these assays?
FBW7 activator: 2.2*; GPR151 ag: -0.4; TEAD-YAP inh: -7.9; MITF inh: -10.5

How did CC1=Nc2cc(C(=O)NCCN(C)C)ccc2Sc2ccc(Cl)cc21 do in these assays?
FBW7 activator: -0.3; GPR151 ag: -0.2; TEAD-YAP inh: 55.5*; MITF inh: -6.4

How did O=C(NC(=S)Nc1ccc(-c2nc3ccccc3o2)cc1)c1ccccc1F do in these assays?
FBW7 activator: -0.2; GPR151 ag: 0.4; TEAD-YAP inh: -10.8; MITF inh: 5.8

What do the screens show for `COc1cc(OC)c(/C=N/n2c(C)cc(C)c(C#N)c2=O)cc1Br`?
FBW7 activator: 0.0; GPR151 ag: 1.7; TEAD-YAP inh: -6.9; MITF inh: 6.1

How did CC(=O)c1ccc(NC(=O)c2scc3c2CCCC3)cc1 do in these assays?
FBW7 activator: 0.2; GPR151 ag: -0.2; TEAD-YAP inh: 72.4*; MITF inh: 3.5

Results for c1coc(-c2nc3ccccn3c2Nc2ccc3c(c2)OCCO3)c1 ?
FBW7 activator: -0.3; GPR151 ag: -1.6; TEAD-YAP inh: 41.4*; MITF inh: -3.6

What do the screens show for `CCn1c(CSCc2ccc(F)cc2)nnc1SCC(=O)Nc1nc(C)cs1`?
FBW7 activator: 0.1; GPR151 ag: 0.2; TEAD-YAP inh: 9.3; MITF inh: -11.1

How did O=Cc1ccc(OCc2cccc(C(=O)O)c2)c(Cl)c1 do in these assays?
FBW7 activator: 0.1; GPR151 ag: -7.7; TEAD-YAP inh: 87.8*; MITF inh: 2.9

What do the screens show for `COC(=O)c1sc(NC(=O)c2ccc(C)cc2C)c(C#N)c1C`?
FBW7 activator: 0.2; GPR151 ag: -0.6; TEAD-YAP inh: -8.1; MITF inh: -1.0

Results for COc1ccccc1N1CCN(C(=O)CN2CCN(c3ccccc3F)CC2)CC1 ?
FBW7 activator: 0.1; GPR151 ag: -0.9; TEAD-YAP inh: -14.3; MITF inh: 14.9

How did COC(=O)/C=C(/Nc1ccc([N+](=O)[O-])cc1)C(=O)OC do in these assays?
FBW7 activator: -0.1; GPR151 ag: 0.2; TEAD-YAP inh: -0.3; MITF inh: -7.6

How did Nc1cccc(-c2nc(NCCc3ccc(O)cc3)c3ncn(-c4ccsc4)c3n2)c1 do in these assays?
FBW7 activator: 0.1; GPR151 ag: 0.1; TEAD-YAP inh: 55.8*; MITF inh: -5.6

What do the screens show for `CC1(C)CC(=O)C2=C(C1)N(c1sc3c(c1C#N)CCCC3)C(N)=C(C#N)C2c1cccs1` (stereo unspecified)?
FBW7 activator: -0.2; GPR151 ag: 0.3; TEAD-YAP inh: 9.2; MITF inh: 2.5

Results for Cc1ccc(C(C[N+](=O)[O-])c2c[nH]c3ccccc23)o1 (stereo unspecified) ?
FBW7 activator: 0.0; GPR151 ag: -1.1; TEAD-YAP inh: 53.6*; MITF inh: -0.1

How did CCOc1ccccc1NC(=O)c1cc2cccc(OC)c2oc1=O do in these assays?
FBW7 activator: 0.0; GPR151 ag: 0.8; TEAD-YAP inh: -4.9; MITF inh: -5.5

How did CCOc1cc(C2C(C#N)=C(N)Oc3c2ccc2ccccc32)ccc1O (stereo unspecified) do in these assays?
FBW7 activator: 0.1; GPR151 ag: -0.3; TEAD-YAP inh: 12.1; MITF inh: 16.5

Results for O=C(Cn1c2c(c3ccccc31)CCC2)NC1=NCCS1 ?
FBW7 activator: -0.4; GPR151 ag: -0.1; TEAD-YAP inh: 77.4*; MITF inh: 10.1

What do the screens show for `CC1=C(C(=O)OC2CCCCC2)C(c2ccc(F)cc2)C2=C(CC(c3ccccc3)CC2=O)N1` (stereo unspecified)?
FBW7 activator: 1.9*; GPR151 ag: -0.3; TEAD-YAP inh: 9.1; MITF inh: 14.2

How did COc1cccc2sc(N(C)c3ccccc3)nc12 do in these assays?
FBW7 activator: -0.1; GPR151 ag: -2.1; TEAD-YAP inh: 46.8*; MITF inh: -4.0

What do the screens show for `CCC(=O)NC(c1ccccc1Cl)c1cc([N+](=O)[O-])c2cccnc2c1O` (stereo unspecified)?
FBW7 activator: -0.9; GPR151 ag: -0.6; TEAD-YAP inh: 2.6; MITF inh: 71.9*

What do the screens show for `COc1ccc2oc(-c3ccc(Cl)cc3)cc(=O)c2c1`?
FBW7 activator: -0.1; GPR151 ag: 0.4; TEAD-YAP inh: -29.1; MITF inh: 4.9

What do the screens show for `COc1ccc(-c2nc3cc(NC(=S)NC(=O)c4ccco4)ccc3o2)cc1Cl`?
FBW7 activator: -0.2; GPR151 ag: 0.9; TEAD-YAP inh: -2.5; MITF inh: 0.6

How did COc1ccc(NC(=O)c2ccc(N3C(=O)c4cccc([N+](=O)[O-])c4C3=O)cc2)cc1 do in these assays?
FBW7 activator: 0.8; GPR151 ag: -0.4; TEAD-YAP inh: -1.5; MITF inh: 17.2

What do the screens show for `O=C1CCCN1c1ccc(S(=O)(=O)Nc2ccc(F)c(Cl)c2)cc1`?
FBW7 activator: 0.0; GPR151 ag: 1.2; TEAD-YAP inh: 46.5*; MITF inh: -2.1

Results for COc1ccc(/C=N/NC(=O)c2cc(O)c(O)c(O)c2)cc1Cn1cc([N+](=O)[O-])cn1 ?
FBW7 activator: -0.2; GPR151 ag: 1.6; TEAD-YAP inh: -4.5; MITF inh: 72.6*

How did COc1cc(C2C(C#N)=C(N)OC3=C2C(=O)CC(c2ccccc2)C3)ccc1OCc1ccccc1 (stereo unspecified) do in these assays?
FBW7 activator: -0.2; GPR151 ag: -0.1; TEAD-YAP inh: -10.7; MITF inh: -3.6
